Experimental data as given in PubChem BioAssay (NCI).
The panel holds about 83,000 compounds, 20% with a hit somewhere; the sample as a whole holds those more often.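 Values shown are percent growth following 48 h exposure of cells in 96-well plates to a single concentration of compound; below 10 was considered active.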 A number with no mark means an inactive call. Activity calls are given as the source filed them.

Assays:
Test in all cases: NCI-60 one-dose screen, 48 h (100 = growth as untreated, 0 = no growth, -100 = all killed)
Conditions in all cases: 10 µM unless noted
K-562 leukemia = tested on: K-562 leukemia
MALME-3M melanoma = tested on: MALME-3M melanoma
MDA-MB-231 breast = tested on: MDA-MB-231 breast
RXF 393 renal = tested on: RXF 393 renal
SF-268 CNS = tested on: SF-268 CNS
SF-295 CNS = tested on: SF-295 CNS
SF-539 CNS = tested on: SF-539 CNS
UACC-257 melanoma = tested on: UACC-257 melanoma
M14 melanoma = tested on: M14 melanoma
HCT-15 colon = tested on: HCT-15 colon
HT29 colon = tested on: HT29 colon
SNB-75 CNS = tested on: SNB-75 CNS
SNB-19 CNS = tested on: SNB-19 CNS
U251 CNS = tested on: U251 CNS
PC-3 prostate = tested on: PC-3 prostate
SK-MEL-5 melanoma = tested on: SK-MEL-5 melanoma
UACC-62 melanoma = tested on: UACC-62 melanoma
LOX IMVI melanoma = tested on: LOX IMVI melanoma
SK-MEL-28 melanoma = tested on: SK-MEL-28 melanoma
SK-MEL-2 melanoma = tested on: SK-MEL-2 melanoma

| Structure (SMILES) | growth (K-562 leukemia) | growth (MALME-3M melanoma) | growth (MDA-MB-231 breast) | growth (RXF 393 renal) | growth (SF-268 CNS) | growth (SF-295 CNS) | growth (SF-539 CNS) | growth (UACC-257 melanoma) | growth (M14 melanoma) | growth (HCT-15 colon) | growth (HT29 colon) | growth (SNB-75 CNS) | growth (SNB-19 CNS) | growth (U251 CNS) | growth (PC-3 prostate) | growth (SK-MEL-5 melanoma) | growth (UACC-62 melanoma) | growth (LOX IMVI melanoma) | growth (SK-MEL-28 melanoma) | growth (SK-MEL-2 melanoma) |
| --- | --- | --- | --- | --- | --- | --- | --- | --- | --- | --- | --- | --- | --- | --- | --- | --- | --- | --- | --- | --- |
| CS(=O)(=O)c1ccc(-n2cc(/C=C/C(=O)c3ccc(NC(=O)CO[N+](=O)[O-])cc3)c(-c3ccc(Cl)cc3)n2)cc1 | 119% | 100% | 79.5% | 86.8% | 111% | 91.2% | 92.7% | 97.1% | 91.6% | 96.2% | 108% | 111% | 84.9% | 92.9% | 96.2% | 98.4% | 83.3% | 96.9% | 66.1% | 94.9% |
| Cc1c(Nc2nnc(SCC(=O)Nc3sc4c(c3C#N)CCCC4)s2)c(=O)n(-c2ccccc2)n1C | 93.5% | 119% | 98.4% | 118% | 103% | 107% | 102% | 116% | 103% | 103% | 117% | 127% | 100% | 102% | 101% | 102% | 92.9% | 88.7% | 107% | 106% |
| CNC(=O)c1cc(-c2ccc(NC(=O)Nc3ccc(N4CCN(C)CC4)c(C(F)(F)F)c3)cc2)nc2cccnc12 | -56.9% (active) | -85.5% (active) | -78.4% (active) | -78.3% (active) | -71.3% (active) | -94.5% (active) | -89.2% (active) | -94.3% (active) | -94.2% (active) | -79.5% (active) | -89.3% (active) | -83.1% (active) | -79.4% (active) | -94.2% (active) | -90.6% (active) | -96.6% (active) | -83.8% (active) | -92.5% (active) | -92.2% (active) | -80.7% (active) |
| C#C[C@]1(O)CC[C@H]2[C@@H]3CC=C4c5sc(Nc6ccc(Cl)cn6)nc5CC[C@]4(C)[C@H]3CC[C@@]21C | 9.48% (active) | 58.3% | 27.2% | -53.2% (active) | 43.7% | -63% (active) | -30.8% (active) | -45.2% (active) | 50.7% | 39.7% | 47.2% | -0.325% (active) | 54.5% | 19.1% | 29.9% | 84% | 28.3% | 0.11% (active) | -27% (active) | -13.4% (active) |
| Clc1ccc2c(NCCCn3ccnc3)c3oc4ccccc4c3nc2c1 | 8.56% (active) | 43.2% | 36.7% | 32.3% | 45.3% | 26.3% | 27.4% | 80.7% | 61.7% | 13.7% | 19.4% | 47.8% | 57.1% | 19.6% | 47.9% | 76% | 66.1% | 14.4% | 68.2% | 84.9% |
| COc1cccc(-c2nn(-c3ccccc3)cc2-c2ccnc(N3CCN(C(=O)c4ccccc4)CC3)c2)c1 | 31.4% | 89.7% | 64% | 95.7% | 94.2% | 89.1% | 87.1% | 101% | 81.2% | 39.8% | 87.2% | 65.9% | 85.5% | 78.4% | 46.6% | 49.8% | 62.4% | 87.5% | 84.2% | 89% |
| O=C(CSc1nc2sc3c(c2c(=O)n1-c1ccc(Cl)cc1)CCCC3)NNC(=O)Nc1ccc(Cl)c(C(F)(F)F)c1 | 11.7% | 22.5% | 61.2% | 70.5% | 67% | 9.82% (active) | 73.1% | 46.5% | 44% | 24.5% | 6.06% (active) | 42.1% | 50.4% | 4.22% (active) | -2.4% (active) | 34.7% | 37.1% | 1.34% (active) | 53.7% | -9.26% (active) |
